We go through 16 compounds from PubChem BioAssay (NCATS).

The subject of experiment [1] is WaGa. Nature of the experiment: qHTS assay to identify novel small-molecules to repurpose for Merkel cell carcinoma treatment (AID 1296009). Note: nearly all actives have a fitted effect of over 60% in size. Note: potency is the fitted concentration of half-maximal effect. To be noted: MCC and control cell lines, CellTiter-Glo viability, 72 h; series mostly up to 46 µM. Put shortly:
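After compound transfer in DMSO, plates were kept 72 hr at 37 degree celsius. Luminescent ATP signal from CellTiter-Glo served as viability measure, normalized against DMSO and no-cell controls.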
(In general: In qHTS, concentration-response curves come from the screen itself.)

Experiment [2] relates to C33A. Nature of the experiment: Primary qHTS to identify gynecologic anti-cancer compounds using libraries of approved drugs and bioactive compounds (AID 1345084). Note: nearly all actives have a fitted effect of over 55% in size. Note: potency is the fitted concentration of half-maximal effect. As to conditions: Gynecologic cancer cell panel viability, ATPlite luminescence, 48 h; series mostly up to 57.5 µM. Put shortly: (§1)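 In this quantitative HTS, cell killing is estimated from loss of ATP-dependent luciferase light. Cells see five compound concentrations over a 48 h exposure.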

Experiment [3] concerns CAOV3. The experiment is described as above. To be noted: Gynecologic cancer cell panel viability, ATPlite luminescence, 48 h; series mostly up to 57.5 µM. In outline: as §1
The test system of experiment [4] is CASKI. The experiment is described as above. To be noted: Gynecologic cancer cell panel viability, ATPlite luminescence, 48 h; series mostly up to 57.5 µM. Put shortly: as §1
In general terms: Cellular ATP, detected with luciferase, serves as a proxy for viable cell number.

Experiment [5] has as its system Es-2. Described as above. To be noted: Gynecologic cancer cell panel viability, ATPlite luminescence, 48 h; series mostly up to 57.5 µM. In outline: as §1
Experiment [6] deals with HeLa. Described as above. As to conditions: Gynecologic cancer cell panel viability, ATPlite luminescence, 48 h; series mostly up to 57.5 µM. In outline: as §1
Experiment [7] concerns Hek293T. The experiment is described as above. As to conditions: Gynecologic cancer cell panel viability, ATPlite luminescence, 48 h, control line for the selectivity index; series mostly up to 57.5 µM. Put shortly: as §1
For experiment [8], the system named is JEG-3. The description is as above. To be noted: Gynecologic cancer cell panel viability, ATPlite luminescence, 48 h; series mostly up to 57.5 µM. In outline: as §1
Experiment [9] concerns OV90. Described as above. To be noted: Gynecologic cancer cell panel viability, ATPlite luminescence, 48 h; series mostly up to 57.5 µM. In outline: as §1
Experiment [10] deals with PA-1. Described as above. As to conditions: Gynecologic cancer cell panel viability, ATPlite luminescence, 48 h; series mostly up to 57.5 µM. In outline: as §1
Experiment [11] relates to SKOV3. The experiment is described as above. To be noted: Gynecologic cancer cell panel viability, ATPlite luminescence, 48 h; series mostly up to 57.5 µM. Put shortly: as §1
Experiment [12] concerns Tov-21-G. The description is as above. As to conditions: Gynecologic cancer cell panel viability, ATPlite luminescence, 48 h; series mostly up to 57.5 µM. Put shortly:
as §1

Experiment [13] has as its system Tov112D. Described as above. To be noted: Gynecologic cancer cell panel viability, ATPlite luminescence, 48 h; series mostly up to 57.5 µM. Put shortly: as §1
Experiment [14] is described as follows: Drug repurposing screens with cells derived from glioblastoma tumor samples (AID 1345199). For activity, negative = cell killing: % is set by controls: 0 for no effect and ±100 for the full control effect. Note: nearly all actives have a fitted effect of over 40% in size. Note: potency is the fitted concentration of half-maximal effect. As to conditions: GBM patient neurospheres viability, ATP luminescence, 48 h. In outline: (§2)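 Four patient lines of CD133+ GBM neurospheres were screened at several concentrations; hits were retested in those lines plus three slower-growing GBM lines, using 48-hour treatment and ATP-based viability.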

For experiment [15], the system named is astro. The description is as above. To be noted: viability, ATP luminescence, 48 h; series mostly up to 45.9 µM. Put shortly:
as §2

The target in experiment [16] is Nuclear receptor subfamily 1 group I member 2 (Rattus norvegicus) (UniProt Q9R1A7). Nature of the experiment: qHTS assay for small molecule activators of the rat pregnane X receptor (rPXR) signaling pathway (AID 651751; call rule not given here; note: 0% is about no effect). As to conditions: rPXR reporter cells, luciferase (One-Glo), 24 h.
Sequence of Nuclear receptor subfamily 1 group I member 2 (Rattus norvegicus) (Q9R1A7 whole entry, looked up): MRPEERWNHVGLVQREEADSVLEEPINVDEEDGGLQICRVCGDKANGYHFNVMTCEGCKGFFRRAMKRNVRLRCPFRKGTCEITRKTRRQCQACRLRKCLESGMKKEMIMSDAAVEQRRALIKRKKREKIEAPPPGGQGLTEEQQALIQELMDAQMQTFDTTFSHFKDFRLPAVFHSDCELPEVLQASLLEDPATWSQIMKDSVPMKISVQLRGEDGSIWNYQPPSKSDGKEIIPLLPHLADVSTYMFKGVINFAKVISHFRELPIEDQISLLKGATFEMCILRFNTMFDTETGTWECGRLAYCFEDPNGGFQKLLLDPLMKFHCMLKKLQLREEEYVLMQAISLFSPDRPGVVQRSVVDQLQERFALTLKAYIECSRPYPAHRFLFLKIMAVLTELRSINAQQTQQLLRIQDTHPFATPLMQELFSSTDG
A short description of experiment [17]: qHTS assay for small molecule activators of the human pregnane X receptor (PXR) signaling pathway (AID 720659; call rule not given here; note: 0% is about no effect).
Where [18] appears, read: at 45.9 µM (top of the series), tumour line B.
The mark [19] stands for this setting: at 45.9 µM (top of the series), tumour line D.
[20] abbreviates: at 46 µM (top of the series), tumour line A.

Values joined by “and” are separate entries in the source; they are usually repeats but may differ in a detail not shown here. Identical values can stand only once. Values without a mark were called inactive. Records with an inconclusive call do not appear. Active and inactive are the calls of the source. Unless noted, calls come from the whole dose curve; as a rule, active = well fitted curve in the direction sought with a large enough effect; inconclusive = small, poorly fitted or top-dose-only effect, or another doubt; inactive = no such curve, though single readings can be large; an effect the other way counts as inactive or inconclusive.

Consider `c1ccc(N2CCNCC2)cc1`, for which the Potency result in experiment [1], in [2], in [5], in [6], in experiment [9] and in experiment [10] was “inactive” in each case. Besides, the Potency result in experiment [12] and in [13] was “inactive” each time. The compound was classed as inactive in experiment [3], in [4], in [7], in experiment [8] and in experiment [11].
In the case of `CC(Cc1ccccc1)N(C)Cc1ccco1` (centres undefined), the Potency result in experiment [1], in [2], in [5], in experiment [6], in experiment [9] and in experiment [10] was “inactive” throughout. Also, the Potency result in experiment [12] and in [13] was “inactive” in each case. Further, the compound was called inactive in experiment [3], in experiment [4], in experiment [7], in experiment [8] and in experiment [11].
As to `O=c1[nH]c2ccccc2n1C1CCNCC1`, the Potency result in [1], in [2], in [5], in experiment [6], in experiment [9] and in experiment [10] was “inactive” each time. Besides, the Potency result in experiment [12] and in experiment [13] was “inactive” in each case. In addition, the compound was classed as inactive in experiment [3], in experiment [4], in experiment [7], in [8] and in experiment [11].
For the compound `Clc1ccc(C(c2ccc(Cl)cc2)C(Cl)(Cl)Cl)cc1`, the Potency result in experiment [1], in [2], in experiment [5], in experiment [6], in [9] and in experiment [10] was “inactive” throughout. Besides, the Potency entry in experiment [12] and in experiment [13] was “inactive” throughout. In addition, the outcome in [3], in [4], in experiment [7], in experiment [8] and in experiment [11] was inactive. Further, the Potency in [14] (tumour line A) is 11.2 µM (active).
As for `CC(C)N(CCC(C(N)=O)(c1ccccc1)c1ccccn1)C(C)C` (centres undefined), the Potency result in [1], in experiment [2], in experiment [5], in experiment [6], in [9] and in experiment [10] was “inactive” in each case. Besides, the Potency result in experiment [12], in experiment [13] and in [15] was “inactive” each time. The compound was called inactive in experiment [3], in experiment [4], in [7], in experiment [8] and in experiment [11]. Besides, the activity, negative = cell killing is -20.9% in [14] (setting [18]) and 4.58% in experiment [14] (setting [19]).
Consider `CC(C)NC(C)C`, for which the Potency result in [1], in experiment [2], in experiment [5], in [6], in experiment [9] and in [10] was “inactive” throughout. Besides, the Potency result in experiment [12], in [13] and in [15] was “inactive” in each case. The compound was called inactive in experiment [3], in [4], in experiment [7], in experiment [8], in experiment [11] and in [17]. The figures for the activity, negative = cell killing in experiment [14] (setting [18]), in [14] (setting [19]) and in experiment [14] (setting [20]) were 6.4%, 4.87% and 1.87%, respectively. For the same compound, in experiment [16], the max response was 7.26%.
Regarding `COc1ccc2c3c1O[C@H]1[C@H](O)CC[C@H]4[C@@H](C2)N(C)CC[C@@]341`, the Potency entry in experiment [1], in experiment [2], in experiment [5], in experiment [6], in experiment [9] and in [10] was “inactive” throughout. Also, the Potency entry in experiment [12], in experiment [13] and in experiment [15] was “inactive” in each case. For the same compound, the compound was classed as inactive in experiment [3], in [4], in [7], in experiment [8] and in experiment [11]. For the same compound, the activity, negative = cell killing in [14] (at 91.6 µM (top of the series), tumour line B) is -15.1%; in [14] (at 91.6 µM (top of the series), tumour line D) it was -10.3%.
`CC(NC(C)(C)C)C(=O)c1cccc(Cl)c1` (centres undefined): the Potency entry in [1], in experiment [2], in experiment [5], in experiment [6], in experiment [9] and in experiment [10] was “inactive” throughout. The Potency entry in [12] and in [13] was “inactive” throughout. Further, the compound was called inactive in [4], in experiment [7], in experiment [8] and in experiment [11]. Also, the activity, negative = cell killing in experiment [14] (setting [18]) is -9.74%; in experiment [14] (setting [19]), 3.9%.
As to `C=C(C)[C@H]1CN[C@H](C(=O)O)[C@H]1CC(=O)O`, the Potency result in experiment [1], in experiment [2], in [5], in [6], in [9] and in experiment [10] was “inactive” in each case. Further, the Potency result in experiment [12] and in experiment [13] was “inactive” throughout. Further, the call in experiment [4], in [7], in [8] and in experiment [11] was inactive. Also, the results for the activity, negative = cell killing in experiment [14] (setting [18]) and in experiment [14] (setting [19]) were -14.8% and -15.4%, respectively.
On to `CCc1cc2c(s1)-n1c(C)nnc1CN=C2c1ccccc1Cl`, for which the Potency entry in [1], in [2], in experiment [5], in experiment [6], in [9] and in [10] was “inactive” each time. In addition, the Potency result in experiment [12], in experiment [13] and in experiment [15] was “inactive” throughout. Moreover, the outcome in experiment [3], in experiment [4], in experiment [7], in experiment [8] and in experiment [11] was inactive. In addition, the values for the activity, negative = cell killing in experiment [14] (setting [18]) and in experiment [14] (setting [19]) were -22.1% and -8.05%, respectively.
Regarding `COc1cc(CCN)cc(OC)c1OC`, the Potency entry in experiment [1], in experiment [2], in [5], in [6], in experiment [9] and in [10] was “inactive” throughout. Besides, the Potency entry in [12] and in [13] was “inactive” each time. Besides, the call in experiment [4], in [7], in experiment [8] and in [11] was inactive. For the same compound, the activity, negative = cell killing in [14] (at 108 µM (top of the series), tumour line B) was -15.3%; in experiment [14] (at 108 µM (top of the series), tumour line D) it was 5.13%.
Take `COc1c2c(cc3c1OCO3)CCN(C)C2`: the Potency entry in experiment [1], in [2], in experiment [5], in [6], in experiment [9] and in experiment [10] was “inactive” in each case. Besides, the Potency result in experiment [12], in experiment [13] and in [15] was “inactive” in each case. The call in experiment [3], in [4], in [7], in [8] and in experiment [11] was inactive. In addition, the activity, negative = cell killing in experiment [14] (at 21.2 µM (top of the series), tumour line B) was -1.01%; in [14] (at 21.2 µM (top of the series), tumour line D), -13.1%.
Turning to `NC(=O)CS(=O)C(c1ccccc1)c1ccccc1` (centres undefined), the Potency entry in experiment [1], in experiment [2], in experiment [5], in experiment [6], in [10] and in [12] was “inactive” each time. In [13], the Potency result is “inactive”. Also, the outcome in [3], in experiment [4], in [7], in experiment [8] and in experiment [11] was inactive. Besides, the figures for the activity, negative = cell killing in experiment [14] (setting [18]), in [14] (setting [19]) and in [14] (setting [20]) were -12.2%, -18.4% and -9.02%, respectively.
Regarding `C[C@]12CC[C@H]3[C@@H](CCC4=CC(=O)CC[C@@H]43)[C@@H]1CC[C@@H]2OC(=O)CCc1ccco1`, the Potency result in [1], in [2], in [5], in [9], in [12] and in experiment [13] was “inactive” in each case. The result in experiment [4], in experiment [7], in experiment [8] and in experiment [11] was inactive. The Potency in experiment [6] is 3.16 µM (active); in experiment [10], 25.1 µM (active).
As to `C[C@]12CC[C@H]3[C@@H](CCC4=CC(=O)CC[C@@H]43)[C@@H]1CC[C@@H]2OC(=O)CCC1CCCCC1`, the Potency is 18.8 µM (active) in experiment [1] and 11.2 µM (active) in [6]. In addition, the Potency entry in experiment [2], in [5], in experiment [9], in experiment [10], in experiment [12] and in experiment [13] was “inactive” each time. The result in experiment [4], in experiment [7], in experiment [8] and in experiment [11] was inactive.
`O=P1(N(CCCl)CCCl)NCCCO1` (centres undefined): the Potency entry in [1], in experiment [2], in experiment [5], in experiment [6], in experiment [9] and in experiment [10] was “inactive” throughout. In addition, the Potency result in experiment [12], in [13] and in [15] was “inactive” each time. Also, the outcome in experiment [3], in [4], in experiment [7], in experiment [8] and in experiment [17] was inactive. The activity, negative = cell killing is -0.921% in [14] (setting [18]) and 1.42% in experiment [14] (setting [19]). Also, in experiment [16], the max response is 6.19% and -0.989%.
